Each structure is given as a SMILES string. In all, about 39,000 compounds went through this assay and about 1,500 (3.8%) were called active. The sample as a whole holds a higher share of actives than the screen did.

In this assay the test system is HSkMC (human skeletal muscle cells). Briefly: cytotoxicity call (relative viability < 0.9). Conditions: 10 µM.
Regarding `COc1ccc(C#Cc2ccc3c(c2)[C@]2(C(=O)N3)[C@H](C(=O)O)[C@H]3C(=O)O[C@H](c4ccccc4)[C@H](c4ccccc4)N3[C@@H]2c2ccccc2OCCO)cc1`, the cytotoxicity call is “inactive”.
The same measure for `COc1ccc(CN(C)C[C@H]2OCCCC[C@H](C)Oc3ccc(NC(=O)Nc4ccc5c(c4)OCO5)cc3C(=O)N([C@@H](C)CO)C[C@H]2C)cc1`: “inactive”; for `COc1ccc(S(=O)(=O)N[C@H]2C=C[C@H](CC(=O)N3CCC(Cc4ccccc4)CC3)O[C@H]2CO)cc1`: “inactive”.
Consider `C[C@@H]1CN([C@@H](C)CO)C(=O)c2cccc(NC(=O)Nc3ccc(C(F)(F)F)cc3)c2O[C@H]1CN(C)S(=O)(=O)c1ccc(Cl)cc1`, for which the cytotoxicity call is “inactive”.
`CN(C)CCCCNC(=O)[C@H]1C[C@H]2C(=O)N[C@@H](Cc3ccccc3)C(=O)N2[C@H]1c1cccc(OCCO)c1`: the cytotoxicity call is “inactive”.
The same measure for `CCOC(=O)CN1CCN(C=O)CC1`: “inactive”.
The same measure for `CC(/C=C/C(=O)NO)=C\c1ccccc1OC[C@@H]1[C@H]2C[C@H]3c4[nH]c5ccccc5c4CCN3C[C@@H]2CC[C@@H]1O`: “inactive”; for `CC(C)NC(=O)N(C)C[C@@H]1OCCCC[C@H](C)Oc2ccc(NC(=O)Nc3ccc(C(F)(F)F)cc3)cc2C(=O)N([C@H](C)CO)C[C@@H]1C`: “active”.
The same measure for `C[C@@H]1CN([C@H](C)CO)C(=O)c2cccc(NC(=O)Nc3cccc4ccccc34)c2O[C@@H]1CN(C)C(=O)Nc1ccccc1`: “inactive”; for `COc1ccc(-c2oc3c(CC=C(C)C)c(OC4OC(CO)C(O)C(O)C4O)cc(O)c3c(=O)c2OC2OC(C)C(O)C(O)C2O)cc1` (stereo not drawn): “inactive”; for `C[C@H](CO)N1C[C@H](C)[C@@H](CN(C)Cc2ccc(Oc3ccccc3)cc2)Oc2ccc(NC(=O)Nc3ccc4c(c3)OCO4)cc2CC1=O`: “active”.
Turning to `C[C@H]1CCCCO[C@H](CN(C)C(=O)Nc2ccc(C(F)(F)F)cc2)[C@@H](C)CN([C@@H](C)CO)C(=O)c2cc(NC(=O)Nc3ccc(C(F)(F)F)cc3)ccc2O1`, the cytotoxicity call was “inactive”.
Regarding `C[C@H](CO)N1C[C@H](C)[C@@H](CN(C)Cc2ccc(C(=O)O)cc2)OCCCC[C@H](C)Oc2ccc(NC(=O)CCC(F)(F)F)cc2C1=O`, the cytotoxicity call is “inactive”.
The same measure for `COc1ccc(S(=O)(=O)Nc2ccc3c(c2)C(=O)N([C@H](C)CO)C[C@@H](C)[C@H](CN(C)Cc2ccc(C(F)(F)F)cc2)OCCCC[C@@H](C)O3)cc1`: “inactive”.
Take `COc1ccccc1[C@@H](NC(=O)C1CCN(CCOc2ccc(Cl)cc2Cl)CC1)c1ccccn1`: the cytotoxicity call is “inactive”.
With `CN(C)C(=O)c1ccc(-c2cccc(-c3nc(C(=O)NCc4ccccc4)cc4c3[C@@H](CCO)N([S@](=O)C(C)(C)C)C4)c2)cc1`, the cytotoxicity call is “inactive”.
`Cc1ccc(S(=O)(=O)Nc2cccc3c2O[C@H](CN(C)C(=O)Nc2cccc4ccccc24)[C@@H](C)CN([C@@H](C)CO)C3=O)cc1`: the cytotoxicity call is “active”.
Turning to `C[C@@H]1CN([C@H](C)CO)C(=O)Cc2cc(NC(=O)Nc3ccc(C(F)(F)F)cc3)ccc2O[C@H]1CN(C)S(=O)(=O)c1ccc(Cl)cc1`, the cytotoxicity call was “active”.
As to `Cc1cc(C)c(C)c(C(=O)O)c1C`, the cytotoxicity call is “inactive”.
On to `C[C@@H]1CCCCO[C@@H](CN(C)Cc2ccccc2)[C@H](C)CN([C@@H](C)CO)C(=O)c2cc(NC(=O)Nc3cccc4ccccc34)ccc2O1`, for which the cytotoxicity call was “inactive”.
The same measure for `C[C@H](CO)N1C[C@H](C)[C@@H](CN(C)C(=O)Nc2cccc3ccccc23)Oc2ccc(NC(=O)Cc3ccccc3)cc2CC1=O`: “active”.
For `C[C@@H]1CN([C@H](C)CO)C(=O)c2cc(NC(=O)Cn3cnnn3)ccc2O[C@@H]1CN(C)C(=O)Nc1ccc(C(F)(F)F)cc1`, the cytotoxicity call was “inactive”.
In the case of `CC(C)(O)c1ccccc1CCC(SCC1(CC(=O)[O-])CC1)c1cccc(C=Cc2ccc3ccc(Cl)cc3n2)c1.[Na+]` (stereo not drawn), the cytotoxicity call was “inactive”.
Consider `NCCNc1cccc2ccccc12`, for which the cytotoxicity call was “inactive”.
Take `O=C(NCC(F)(F)F)[C@@H]1[C@@H](CO)[C@@H]2Cn3c(cccc3=O)[C@H]1N2C(=O)C1CCC1`: the cytotoxicity call is “inactive”.
For `COc1ccc(-c2ccc3n(c2=O)C[C@@H]2[C@@H](CO)[C@H](C(=O)NCC4CC4)[C@H]3N2S(C)(=O)=O)cc1`, the cytotoxicity call is “inactive”.
On to `Cc1cc(Nc2ncc(Cl)c(Nc3ccccc3S(=O)(=O)C(C)C)n2)c(OC(C)C)cc1C1CCNCC1`, for which the cytotoxicity call was “active”.
On to `C[C@@H]1CN([C@H](C)CO)S(=O)(=O)c2ccc(C#C[C@@H](C)O)cc2O[C@H]1CN(C)C`, for which the cytotoxicity call is “inactive”.
On to `COc1ccc(CNC(=S)NCCO)cc1`, for which the cytotoxicity call was “inactive”.
`COc1ccc(CN(C)C[C@@H]2OCCCC[C@@H](C)Oc3ccc(NS(=O)(=O)c4ccc(OC)cc4)cc3C(=O)N([C@@H](C)CO)C[C@H]2C)cc1`: the cytotoxicity call is “inactive”.
With `Cc1noc(C)c1NC(=O)N(C)C[C@H]1Oc2ccc(NS(=O)(=O)c3cccs3)cc2CC(=O)N([C@@H](C)CO)C[C@H]1C`, the cytotoxicity call is “inactive”.
The same measure for `CC(/C=C/C(=O)NO)=C\c1cccc(OC[C@@H]2[C@H]3C[C@H]4c5[nH]c6ccccc6c5CCN4C[C@@H]3CC[C@@H]2O)c1`: “inactive”; for `C[C@@H]1CN([C@@H](C)CO)C(=O)c2cccc(NC(=O)Nc3ccc(C(F)(F)F)cc3)c2O[C@@H]1CN(C)S(=O)(=O)c1ccc(Cl)cc1`: “inactive”; for `CCN(CC)S(=O)(=O)c1nnc[nH]1`: “inactive”.
Turning to `COc1ccc([Si](C)(C)[C@@H]2[C@@H](CC(=O)N3Cc4ccccc4C[C@H]3CO)O[C@]3(C(=O)N(Cc4ccc(N5CCC5=O)cc4)c4ccccc43)[C@H]2C)cc1`, the cytotoxicity call is “inactive”.
For the molecule `COCC#Cc1ccc2c(c1)O[C@H](CN(C)S(=O)(=O)c1ccc(F)cc1)[C@@H](C)CN([C@@H](C)CO)S2(=O)=O`, the cytotoxicity call is “inactive”.
With `C[C@@H]1CN([C@H](C)CO)C(=O)c2cc(NC(=O)Cc3ccccc3)ccc2O[C@H]1CN(C)Cc1ccc(Oc2ccccc2)cc1`, the cytotoxicity call was “inactive”.
As to `Cc1noc(C)c1NC(=O)N(C)C[C@H]1Oc2ccc(NS(=O)(=O)c3c(C)noc3C)cc2C(=O)N([C@@H](C)CO)C[C@@H]1C`, the cytotoxicity call is “inactive”.
Take `C[C@H]1CN([C@@H](C)CO)C(=O)c2c(c3ccccc3n2C)-c2ccccc2CO[C@@H]1CN(C)C(=O)Nc1cccc(Cl)c1Cl`: the cytotoxicity call was “active”.
Turning to `C[C@@H]1CN([C@@H](C)CO)C(=O)c2cccc(NC(=O)c3ccc(-c4nccs4)cc3)c2O[C@H]1CN(C)Cc1ccc(C(F)(F)F)cc1`, the cytotoxicity call is “inactive”.
Consider `COc1cc2nc(N3CCCN(Cc4ccccc4)CC3)nc(Nc3ccc(F)c(Cl)c3)c2cc1OC`, for which the cytotoxicity call was “active”.
As to `COc1ccc2c3c(n(c2c1)C)[C@H](CO)N(C[C@]13CCN(CC1)C(=O)c1cnccn1)C(=O)c1cnccn1`, the cytotoxicity call is “inactive”.
With `COc1ccccc1C#Cc1ccc2c(c1)O[C@H](CN(C)Cc1ccncc1)[C@H](C)CN([C@H](C)CO)S2(=O)=O`, the cytotoxicity call is “inactive”.
On to `COc1ccc(S(=O)(=O)N(C)C[C@@H]2OCCCC[C@H](C)Oc3ccc(NS(=O)(=O)c4ccc(Cl)cc4)cc3C(=O)N([C@H](C)CO)C[C@@H]2C)cc1`, for which the cytotoxicity call is “inactive”.
As for `C[C@@H]1CCCCO[C@@H](CN(C)C(=O)Nc2cccc3ccccc23)[C@H](C)CN([C@@H](C)CO)C(=O)c2cc(NC(=O)NC3CCCCC3)ccc2O1`, the cytotoxicity call was “inactive”.
Consider `C[C@H](CO)N1C[C@H](C)[C@@H](CN(C)Cc2ccc(C(=O)O)cc2)Oc2ccc(NC(=O)Nc3ccc(C(F)(F)F)cc3)cc2C1=O`, for which the cytotoxicity call was “inactive”.
As to `O=C(C[C@@H]1CC=CC[C@H](NC(=O)OCC2c3ccccc3-c3ccccc32)C(=O)O[C@@H](c2ccccc2)CNC1=O)N[C@@H](CO)Cc1ccccc1`, the cytotoxicity call is “active”.
On to `Cc1ccc(S[C@]2(C(=O)NC(C)C)CC(=O)N(C3CCCCC3)[C@@H]2c2ccc(CO)cc2I)cc1`, for which the cytotoxicity call is “inactive”.
Take `COc1ccc(CN(CCN(C)C)c2ncccn2)cc1.Cl`: the cytotoxicity call was “inactive”.
As to `C[C@H]1CN([C@@H](C)CO)C(=O)c2cc(NS(=O)(=O)c3ccc(F)cc3)ccc2O[C@H]1CN(C)S(=O)(=O)c1cccs1`, the cytotoxicity call was “inactive”.
Consider `CC(N)O.Cc1cc(CC(C)CC(C)(C)C)n(O)c(=O)c1` (stereo not drawn), for which the cytotoxicity call was “inactive”.
Regarding `CS(=O)(=O)N1CC[C@]2(COCc3cnc(N4CCOCC4)nc32)C1`, the cytotoxicity call was “inactive”.
As to `COc1cc2nc(N3CCN(C(=O)c4ccco4)CC3)nc(N)c2cc1OC.Cl`, the cytotoxicity call is “inactive”.
In the case of `Cc1ccc(S(=O)(=O)N(C)C[C@H]2OCCCC[C@H](C)Oc3ccc(NS(=O)(=O)c4ccc(F)cc4)cc3C(=O)N([C@@H](C)CO)C[C@@H]2C)cc1`, the cytotoxicity call was “inactive”.
The same measure for `C[C@H]1CN([C@@H](C)CO)C(=O)c2cc(NC(=O)Nc3ccc(F)cc3)ccc2O[C@@H]1CN(C)Cc1ccc(C(F)(F)F)cc1`: “inactive”.
For the molecule `CCC1(O)C(=O)OCc2c1cc1n(c2=O)Cc2cc3cc(O)ccc3nc2-1` (stereo not drawn), the cytotoxicity call was “inactive”.
As for `C[C@@H]1CN([C@H](C)CO)S(=O)(=O)c2ccc(C#CC3CC3)cc2O[C@@H]1CN(C)Cc1ccc(F)cc1`, the cytotoxicity call is “inactive”.
Regarding `C[C@@H]1CCCCO[C@@H](CN(C)S(=O)(=O)c2ccccc2)[C@H](C)CN([C@@H](C)CO)C(=O)c2cc(NC(=O)Nc3ccc(C(F)(F)F)cc3)ccc2O1`, the cytotoxicity call was “inactive”.
In the case of `OC[C@H]1O[C@H](n2cnc3cncnc32)[C@@H](O)[C@@H]1O`, the cytotoxicity call was “active”.
As for `COc1ccc(S(=O)(=O)N(C)C[C@@H]2Oc3ccc(NS(=O)(=O)c4ccc(F)cc4)cc3CC(=O)N([C@H](C)CO)C[C@H]2C)cc1`, the cytotoxicity call is “inactive”.
For `CC(C)NC(=O)N(C)C[C@@H]1OCCCC[C@@H](C)Oc2ccc(NS(=O)(=O)c3cn(C)cn3)cc2C(=O)N([C@@H](C)CO)C[C@H]1C`, the cytotoxicity call is “inactive”.
The same measure for `Cc1noc(C)c1NC(=O)Nc1ccc2c(c1)C(=O)N([C@H](C)CO)C[C@@H](C)[C@H](CN(C)Cc1ccc(C(=O)O)cc1)OCCCC[C@@H](C)O2`: “inactive”.
For `CCOC(=O)/C=C/C(=O)N1CCC=CC1=O`, the cytotoxicity call is “active”.

The record behind these values is the antibiotic and cytotoxicity screens of Wong et al. (2023).
